We go through 39 compounds from PubChem BioAssay (NCI).

Each structure is given as a SMILES string. The panel holds about 83,000 compounds, 20% with a hit somewhere; the sample as a whole holds those more often.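 Note: values are percent growth. 100 is the growth of untreated cells, values between 100 and 0 indicate rising inhibition; between -100 and 0 indicates cell death.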 Values without a mark were called inactive. The source made the active and inactive calls. Rule for the calls: active = growth percent below 10; inactive = the rest.

The first test concerns OVCAR-4 ovarian. Briefly: NCI-60 one-dose screen, 48 h (100 = growth as untreated, 0 = no growth, -100 = all killed). The settings on record: 10 µM unless noted.
As to `CN(C)CCCNC(=O)c1cncnc1Nc1ccc2c(ccn2Cc2cccc(F)c2)c1`, the growth was 116%.

As to `CCOC(=O)/C(=C(/C)NCC(C)C)c1cc(O)c(O)c2c(C)cc(=O)[nH]c12`, the growth was 25.8%.

Consider `COc1ccc(Nc2ncc(C#N)c(NCCCNC(=O)C3CCC3)n2)cc1`, for which the growth is 77.7%.

As for `C=C1SC(=Nc2ccccc2Cl)N(C(=O)c2sc3ccccc3c2Cl)C1(C)C`, the growth is 29.8%.

`CN1CC(c2ccc(Br)cc2)C(C(=O)c2ccc(Br)cc2)C12C(=O)Nc1ccccc12` (stereo not drawn): the growth is 63.6%.

For the compound `CC(C)Cc1nc(Nc2ccccc2)[nH]c(=O)c1C#N`, the growth is 36.8%.

Consider `CC(C)(C)c1ccc(S(=O)(=O)Oc2ccc(-c3sc4cc(OS(=O)(=O)c5ccc(C(C)(C)C)cc5)ccc4c3C(=O)c3ccc(OCCN4CCCCC4)cc3)cc2)cc1`, for which the growth is 97.1%.

Take `Nc1ncccc1O`: the growth is 98.4%.

As to `COc1cc(C[C@H]2COc3cc(O)cc(O)c3C2=O)ccc1O`, the growth is 63.1%.

Regarding `CCN(CC)C(=O)CC1=C(C)/C(=C/c2[nH]c(-c3ccc[nH]3)cc2OC)N=C1C`, the growth is 43.9%.

For `COc1ccc(C2CC(c3ccccc3)=NN2C(=O)c2cc(OC)c(OC)c(OC)c2)cc1O` (stereo not drawn), the growth is 42%.

`C[C@@H]1CN(c2cnc(C(=O)Nc3cc(F)cc4cccnc34)cn2)C[C@H](C)N1`: the growth is 12.7%.

For the compound `O=C(Nc1cc(Cl)ccc1O)c1ccccc1Nc1ccnc(C(F)(F)F)c1`, the growth is 19.8%.

For the compound `O=c1ccc2ccc(OCCN3CCCCC3)cc2o1`, the growth was 113%.

As to `CC1(C)CC(=O)C2=C(C1)C(c1ccc(Cl)cc1)n1ncc(C#N)c1N2` (stereo not drawn), the growth is 96.3%.

`CCOC(=O)C1=C(CCl)N(C)C(=O)NC1c1ccc2c(c1)OCO2` (stereo not drawn): the growth was 55.9%.

Turning to `COc1ccc(-c2cc(C(=O)N3N=C(c4ccc(N)cc4)CC3c3ccc(Cl)cc3)c3ccccc3n2)cc1` (stereo not drawn), the growth was 59.6%.

As for `Cn1cc(-c2csc(-c3cn(C)c4ccccc34)n2)c2cnccc21`, the growth is 68.1%.

Consider `CC(C)c1ccc2c(c1)CC[C@H]1[C@](C)(C(=O)OCC#CCN3CCCC3)CCC[C@]21C`, for which the growth was 64.4%.

Turning to `Cc1cc(=O)n(C(=S)Nc2ccc(Cl)cc2)c2cc(O)ccc12`, the growth was 92.5%.

For `O=C1Nc2ccc(Cl)cc2/C1=C/c1ccc[nH]1`, the growth was 44.3%.

For `COc1nc(/C=C\Nc2ccc3c(c2)OCCOCCOCCOCCO3)nc(OC)n1`, the growth was 95.5%.

With `CC1=C2CC/C(C)=C/CC[C@]3(C)O[C@H]3CC/C(C)=C/[C@H]2OC1`, the growth was 95.2%.

For the compound `CCN1C(=O)N(CC)C2C1NN=c1s/c(=C\c3ccc(OC)cc3)c(=O)n12` (stereo not drawn), the growth is 46.3%.

For the compound `Cc1nn(C)c2ncnc(N/N=C/c3cccc(O)c3O)c12`, the growth was 22%.

Consider `CC(C)C1C2=C(NCCN1C(=O)c1ccncc1)C(C)(C)N(Cc1ccccc1)C2=O` (stereo not drawn), for which the growth was 111%.

On to `CN(C)c1ccc(C(=S)c2ccc(N(C)C)cc2)cc1`, for which the growth is 83%.

As for `CSc1ccc(N2C(=N)C(=S)N(c3ccc(C)cc3)C2=O)cc1`, the growth is 96.4%.

With `CCOC(=O)C/C(=N\Nc1cc(=O)[nH]c2ccc(C)cc12)C(=O)OCC`, the growth is 106%.

Consider `Clc1ccc(Nc2ncc(Cc3cccc(Cl)c3Cl)s2)cc1`, for which the growth was 94.8%.

Take `CCOC(=O)c1nnn(-c2no[n+]([O-])c2-c2ccc(OC)cc2)c1COc1cccc2cccnc12`: the growth was 27%.

For `NC(=O)c1ccccc1OCC(=O)Nc1ccc(Cl)c(Cl)c1`, the growth was 96.5%.

With `C=C1CC[C@@H]2C(C)(C)[C@H](O)CC[C@@]2(C)[C@@H]1COc1ccc2ccc(=O)oc2c1`, the growth is 50.8%.

Turning to `O=S(Nc1ccccc1)c1ccc(Cl)cc1` (stereo not drawn), the growth is 95.5%.

Take `COc1cccc(-c2cn3nc(-c4cn(C)c5ccccc45)sc3n2)c1`: the growth is 93.6%.

Take `COc1cc2c(cc1-c1c(C)noc1C)ncc1nc(CN3CCOCC3)n([C@H](C)COC(F)F)c12`: the growth is 35.9%.

For `CN1c2ccccc2S(=O)(=O)n2c(SCC(=O)Nc3nc4ccc(F)cc4s3)nnc21`, the growth was 112%.

Turning to `O=S(=O)(Nc1cc(Sc2nc3ccccc3s2)c(O)c2ccccc12)c1ccc2ccccc2c1`, the growth is 77.8%.

As to `Cn1c(C#N)ccc1-c1ccc(F)c(NC(=O)c2ccc(F)cc2)c1`, the growth is 85%.

Another test concerns SK-OV-3 ovarian. The description is as above. As to conditions: 10 µM unless noted.
As to `CN(C)CCCNC(=O)c1cncnc1Nc1ccc2c(ccn2Cc2cccc(F)c2)c1`, the growth is 111%.

For `CCOC(=O)/C(=C(/C)NCC(C)C)c1cc(O)c(O)c2c(C)cc(=O)[nH]c12`, the growth is 84.4%.

For `COc1ccc(Nc2ncc(C#N)c(NCCCNC(=O)C3CCC3)n2)cc1`, the growth is 77.6%.

For the compound `C=C1SC(=Nc2ccccc2Cl)N(C(=O)c2sc3ccccc3c2Cl)C1(C)C`, the growth was 58.6%.

With `CN1CC(c2ccc(Br)cc2)C(C(=O)c2ccc(Br)cc2)C12C(=O)Nc1ccccc12` (stereo not drawn), the growth is 80.8%.

On to `CC(C)Cc1nc(Nc2ccccc2)[nH]c(=O)c1C#N`, for which the growth is 60%.

Consider `CC(C)(C)c1ccc(S(=O)(=O)Oc2ccc(-c3sc4cc(OS(=O)(=O)c5ccc(C(C)(C)C)cc5)ccc4c3C(=O)c3ccc(OCCN4CCCCC4)cc3)cc2)cc1`, for which the growth was 88.8%.

For the compound `Nc1ncccc1O`, the growth is 107%.

For the compound `COc1cc(C[C@H]2COc3cc(O)cc(O)c3C2=O)ccc1O`, the growth was 29.2%.

In the case of `CCN(CC)C(=O)CC1=C(C)/C(=C/c2[nH]c(-c3ccc[nH]3)cc2OC)N=C1C`, the growth is 22.4%.

On to `COc1ccc(C2CC(c3ccccc3)=NN2C(=O)c2cc(OC)c(OC)c(OC)c2)cc1O` (stereo not drawn), for which the growth was 54.9%.

Regarding `C[C@@H]1CN(c2cnc(C(=O)Nc3cc(F)cc4cccnc34)cn2)C[C@H](C)N1`, the growth was 86.2%.

Take `O=C(Nc1cc(Cl)ccc1O)c1ccccc1Nc1ccnc(C(F)(F)F)c1`: the growth is 49.9%.

For `O=c1ccc2ccc(OCCN3CCCCC3)cc2o1`, the growth is 82.7%.

As for `CC1(C)CC(=O)C2=C(C1)C(c1ccc(Cl)cc1)n1ncc(C#N)c1N2` (stereo not drawn), the growth is 82.8%.

For `CCOC(=O)C1=C(CCl)N(C)C(=O)NC1c1ccc2c(c1)OCO2` (stereo not drawn), the growth was 93.7%.

`COc1ccc(-c2cc(C(=O)N3N=C(c4ccc(N)cc4)CC3c3ccc(Cl)cc3)c3ccccc3n2)cc1` (stereo not drawn): the growth is 21.6%.

Turning to `Cn1cc(-c2csc(-c3cn(C)c4ccccc34)n2)c2cnccc21`, the growth was 105%.

On to `CC(C)c1ccc2c(c1)CC[C@H]1[C@](C)(C(=O)OCC#CCN3CCCC3)CCC[C@]21C`, for which the growth was 88.4%.

`Cc1cc(=O)n(C(=S)Nc2ccc(Cl)cc2)c2cc(O)ccc12`: the growth was 79.1%.

As for `O=C1Nc2ccc(Cl)cc2/C1=C/c1ccc[nH]1`, the growth was 117%.

For `COc1nc(/C=C\Nc2ccc3c(c2)OCCOCCOCCOCCO3)nc(OC)n1`, the growth is 106%.

As for `CC1=C2CC/C(C)=C/CC[C@]3(C)O[C@H]3CC/C(C)=C/[C@H]2OC1`, the growth was 95.7%.

With `CCN1C(=O)N(CC)C2C1NN=c1s/c(=C\c3ccc(OC)cc3)c(=O)n12` (stereo not drawn), the growth is 40.5%.

Take `Cc1nn(C)c2ncnc(N/N=C/c3cccc(O)c3O)c12`: the growth is 9.76% (active).

For `CC(C)C1C2=C(NCCN1C(=O)c1ccncc1)C(C)(C)N(Cc1ccccc1)C2=O` (stereo not drawn), the growth was 98.9%.

`CN(C)c1ccc(C(=S)c2ccc(N(C)C)cc2)cc1`: the growth was 82.4%.

Take `CSc1ccc(N2C(=N)C(=S)N(c3ccc(C)cc3)C2=O)cc1`: the growth was 81.1%.

Consider `CCOC(=O)C/C(=N\Nc1cc(=O)[nH]c2ccc(C)cc12)C(=O)OCC`, for which the growth is 126%.

As to `Clc1ccc(Nc2ncc(Cc3cccc(Cl)c3Cl)s2)cc1`, the growth is 102%.

`CCOC(=O)c1nnn(-c2no[n+]([O-])c2-c2ccc(OC)cc2)c1COc1cccc2cccnc12`: the growth was 12.4%.

Take `NC(=O)c1ccccc1OCC(=O)Nc1ccc(Cl)c(Cl)c1`: the growth is 96.9%.

For `C=C1CC[C@@H]2C(C)(C)[C@H](O)CC[C@@]2(C)[C@@H]1COc1ccc2ccc(=O)oc2c1`, the growth was 104%.

As to `O=S(Nc1ccccc1)c1ccc(Cl)cc1` (stereo not drawn), the growth is 109%.

As for `COc1cccc(-c2cn3nc(-c4cn(C)c5ccccc45)sc3n2)c1`, the growth is 93.6%.

Regarding `COc1cc2c(cc1-c1c(C)noc1C)ncc1nc(CN3CCOCC3)n([C@H](C)COC(F)F)c12`, the growth is 7.42% (active).

Consider `CN1c2ccccc2S(=O)(=O)n2c(SCC(=O)Nc3nc4ccc(F)cc4s3)nnc21`, for which the growth is 112%.

As to `O=S(=O)(Nc1cc(Sc2nc3ccccc3s2)c(O)c2ccccc12)c1ccc2ccccc2c1`, the growth is 101%.

With `Cn1c(C#N)ccc1-c1ccc(F)c(NC(=O)c2ccc(F)cc2)c1`, the growth is 80%.
